# The full ranking holds about 4,500 sequences; the median of “median log2 fold change of GCK-ALFA target abundance (FLAG IP / Myc IP barcode read proportion)” is about 0.078, and the lowest 2% start at about -0.6. The entries come from a sample that favours the lowest values as a whole.
# B1: GBRAP_160_4816 (protein)
# chain: MEKVEELLKEAEEDLLDTAEASKDLPIEDRAALLRAEGYTSILELKEELNLSDETEDKLVAIVDELVARLLANPDLTPEEVLALVKEAYEKMKKIVLEEA
# B2: GBRAP_11_2768 (protein)
# chain: KKEELKKAAELAEKAAKTVEKLLKEGVDNEELLKEIEELLKELKKLTEKYGNEDMKKLVKIAEELLEEIKKDPENAEEYAKELKATLDVLAGQYLLEAEE
# B3: GBRAP_128_3156 (protein)
# chain: SVEEVRKKTRELLEKIKESDDETARELARELFELIGTLSPEEAEAAVEVILERLPELSEEKLEILADVAREMMPKYDPYKANLLAEVEVEALNEAEELEE
# B4: GBRAP_160_4781 (protein)
# chain: SEKKEKLKKAIEEAAKEIKEAIDTESPEQVLTVVRGEGGDILQEAEELGIDNEEALEGLDKGIKELEAAMKAAADASPEEKKAIVDKAKEKMIETLDKLT
# B5: GBRAP_52_5905 (protein)
# chain: MRARLRADLEEIIAAVRAGDLEAARAKARELAETYDDEELELAAEELAALVLEAPREDLPAWWRTAEIIAEALEEAGRDEVLADLVLSRTAAAIHEVLQR
# B6: GBRAP_184_5056 (protein)
# chain: MIHEKVIKAETLEELEEKLEELEEELKDFKGELIVHVEIPEFTEEMIELIIERLKRILENGYVSSVTLGLDGKMSEEVVDLAIKLADEAGIKLVIALEEE
# B7: GBRAP_14_3829 (protein)
# chain: MEEIEAVIEEAREDLIELFEEIVPEKAEELAEAVEEVFEELKRRIKETGNVEEAIEEARERLKEEAKKILADEPEEIRNLVLAAIDIEFAELEEEIEELL
# B8: GBRAP_160_4075 (protein)
# chain: SKETEELKKEIKEIAEEAIEFIKESNLENQIAIAEMMAGDILMLVFEAPFISDEDEERIDKILDKYVELLKENKDWSLEEKEEIIKEMAEEVIKEVEKAS
# B9: GBRAP_11_2853 (protein)
# chain: KKEKLKEIAELAEEAIKLLEELLKKGVDDEELQKKILEKLKELLELVKKYLDEADVKLAEYALESFEKSLKDPENAEEYVNEALAFLRVLLGNVLLEIDE
# B10: GBRAP_78_6627 (protein)
# chain: EVEELLEKALEKVEEAAKLATKIPSEKAIDILDELIDAFEYLEEAIEEGGDLEKIEKALKELKKALELIKEQNDPKLEPLKKEVEEAIKLLEKAKKKIKE
# B11: GBRAP_177_5010 (protein)
# chain: SRLAEIEAAADDPEALLALVAATDLRELSREELLALLRALARAIAREGPRPELLEAAVRVAVALITDHGVSLAEVVAILIEHADPDTVEEVVERVAERLA
# B12: GBRAP_39_5638 (protein)
# chain: SREEEAEETFDYLEALGAKLLSERGISLDELLEEEYKYAREAFKDDPELLAAIDELYELALKGDDTDKLAAAGAFSLVREGKSKEEVLEAVELLIYYLKS
# B13: GBRAP_160_4650 (protein)
# chain: EERKEKLKERIKELIEEAYEMMKGETHEERIAIARVMGGDIILELDEDEGVSDEAIEEVDKIMDEFVATLEANPDLTDEEIRALLEEMLKKIFEIIDKYT
# B14: GBRAP_9_7158 (protein)
# chain: MDELVAKLREVIEDAFEEIKEVVPEEVKPIVEKLREEAEKRLEELEEDPEATPEELVEEAKRILREFRERMKKEVDEETAKIVDAIVDTAELEIEEIEEE
# B15: GBRAP_39_5717 (protein)
# chain: EEEEEAENIFSYYEAVGAAEMYKRGISLEELFERTLAEARELAADDPELLAALEELEELALKAGDEAKLAATGIMVRLVEGAPREEVLADLKKLIAYLKS
# B16: GBRAP_160_4742 (protein)
# chain: KEELEKLKKEIEEIFKEGIELLKESEKEEALTIVRGIMGDVIMEVMSSEAASDELEEKIAEIADKAIEEVEKNKDAPIEKVIEIVEKAREEILKLIEEEI
# B17: GBRAP_160_4574 (protein)
# chain: SEEMKKLKEEIKEITEEAKEFIEGQSREEQIAIVKVAMGDILLLLDENPLVSDETEDKAAAIGDALIAYIEAHPDLTAEEIKELLEKATEEIIKLIEKEE
# B18: GBRAP_128_3555 (protein)
# chain: STEEVVEEAEELLEKIKESDEEEAREYARELVRLLASVDEESREAIVKVILERLPELTVEQLEILADVFREERPKVDPDVANALAEIEVEALNVALEKEE
# B19: GBRAP_137_3630 (protein)
# chain: ATVEIEVEEYEDVVEITVTLKDAAKAEAVKELVLDVAHEHGALAVSVEVEEDGTLVVTVWVPREKAEAFLEALVRRLQTELGLRVRVRNLDTGEEEEFEP
# B20: GBRAP_128_3422 (protein)
# chain: SRAAAVARARALLEAMKTADDATAAALADELAALFASADLETAEAIAEVIRAEIPKLTAKQLDILADAFRAALPKLTPEKANIAADVIVDLLNEREELEE
# B21: GBRAP_128_3379 (protein)
# chain: MDEEKLERVRELVRRAIESDVEETRELTREVVRLMGTLSPEEREAAAEIVIEALPEFSREKLDAIADTIRELRPELDPLGQELAAEVEVAALNRAEELEE
# B22: GBRAP_52_6373 (protein)
# chain: MEERARELARRILELAEAGDEEGLREEVRRIVEEESDELIAAVLRELRDMILTEPGLDPEALLTAAATLASEVLEAEKGTPETWAALTELLAAALALEQA
# B23: GBRAP_52_5974 (protein)
# chain: MEEEMRKLAKEIVALILAGDEAGARALLEEIAATKTEEEITLLFKELAKLAKTATPEERDAIVEAALLAEDIALAAGFDEAVMDSNLADVVKAAVDAEKA
# B24: GBRAP_184_5132 (protein)
# chain: TLLERAVEAKTAEELIAKARAVVEEAAAAGARLVLSVFAEDLSVEDNIAVIRELGELKAAHPQIEAIIVDLPEVSEEDLDKLIEAADAAGVKLVAAIPDE
# B25: GBRAP_52_6073 (protein)
# chain: MEEKIEKLAEEITEAIKAGDDEKALELLEKAVKELSEEEIKKLLVLTAKKVAKLNEEEHERFVDILDEFEDILIENGISEEDALLIVGDALAALAKEVAK
# B26: GBRAP_52_6102 (protein)
# chain: MREELRKKVREILELVREGKLEEARKKIKELVESLNDEEIRLVADEIAELAREAAPEDLDAVWTLAEMFAEELEKAGKPEVLVDYLLASTAAALYEREQA
# B27: GBRAP_195_5410 (protein)
# chain: MKVVGRVLRIEESDTPEDILAKIEAIVAEVKEESNGDLVLVVARHPSVPEETVRAAVAEAAERYPEIKITVEIFDDISLPLETLEAFARMEVANEEEERE
# B28: GBRAP_160_3988 (protein)
# chain: EEEKKKLLKEIEEIFKETYELASGEDPENRLTVVRVHMGEILLLAEESGILSEESIEKIDEILDELVEKVAANPDMTDEELKALLEEALKKIKEIIEAEK
# B29: GBRAP_137_3679 (protein)
# chain: MKVKITIEEHEDVVEITVTIEDKETGEELAEKIEDIAVEVGALAISVEKNEDGTYEVTIYVPKEKLEELLKKILELLKDADEVEIIRIVDGKETVEVIKN
# Target: GABARAP, O95166
# Assay: median log2 fold change of GCK-ALFA target abundance (FLAG IP / Myc IP barcode read proportion) (log2 ratio); each designed protein is fused to an ALFA-tag nanobody in HEK293 cells to bring the named protein to FLAG-tagged glucokinase (GCK); Myc marks an untargeted standard; higher = target protein stabilised (more abundant)
# Conditions: target protein: 3xFLAG-MCP-GCK-ALFA reporter; HEK293 landing pad (RPLP)
# Method in brief: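 The readout is target abundance, the per-binder median log2 ratio of FLAG to Myc barcode read proportions. It came from HEK293 landing-pad cells carrying a recombined ALFA-nanobody-fused binder library, induced with 2 μg mL^−1 doxycycline and transfected with a plasmid for a FLAG-tagged target and a Myc-tagged standard. After 48 h, lysates were immunoprecipitated with anti-FLAG and anti-Myc, and circular RNA barcodes were reverse transcribed, amplified and sequenced. Each barcode needed a proportion of at least 10^−7 in both replicates and each binder at least 3 barcodes per replicate, a pseudocount of 10^−6 was added, and the replicates were pooled.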
# Chain of GABARAP, O95166 (O95166 whole entry, the tested form may be a part): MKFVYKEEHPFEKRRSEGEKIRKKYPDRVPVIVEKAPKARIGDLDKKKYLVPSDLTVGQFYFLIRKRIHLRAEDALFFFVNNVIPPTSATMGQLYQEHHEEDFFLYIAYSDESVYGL
row,Binder,median log2 fold change
1,B1,0.0572
2,B2,0.117
3,B3,-0.269
4,B4,0.333
5,B5,-0.658
6,B6,0.234
7,B7,-0.798
8,B8,-0.29
9,B9,0.174
10,B10,-0.061
11,B11,0.0662
12,B12,0.2
13,B13,-0.715
14,B14,0.0143
15,B15,0.239
16,B16,0.15
17,B17,-0.302
18,B18,-0.0585
19,B19,-0.302
20,B20,-0.139
21,B21,0.284
22,B22,-0.998
23,B23,-0.0573
24,B24,0.00161
25,B25,-0.605
26,B26,0.197
27,B27,0.261
28,B28,-0.199
29,B29,-0.124
